Measured values published in PubChem BioAssay AID1159580 (chemical genetic matrix, 2015).
The campaign covered roughly 5,500 compounds. About 2,000 (36%) were called active. Another 18% or so got no clear call; they are omitted. No stated cut-off is given here; in the data, active means normalized growth mostly below about 0.91 (no sharp cut-off); inconclusive means no clear call, values can overlap the other calls; inactive means mostly above about 0.92. The list shows a part of the results.

Experiment: chemical genetic growth profiling, strain panel (AID 1159580);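 further: tested at 20 µM; growth read once vehicle control cultures reached saturation at 30 °C; 1 = growth at the plate median or of vehicle wells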
Settings: S. cerevisiae deletion strains, growth OD

Measured: normalized growth

C[C@@]1(C2CCCC2)Cc2cc(OCC(=O)O)c(Cl)c(Cl)c2C1=O
inactive: locus YAL040C, strain CLN3, stronger effect = lower value 1 | locus YCL061C, strain MRC1 (second series), stronger effect = lower value 1.01 | locus YDR363W, strain ESC2, stronger effect = lower value 1.01 | locus YER002W, strain NOP16, stronger effect = lower value 1 | locus YMR307W, strain GAS1, stronger effect = lower value 1.01 | locus YNL128W, strain TEP1, stronger effect = lower value 1 | locus YNL175C, strain NOP13, stronger effect = lower value 1 | locus YNL197C, strain WHI3, stronger effect = lower value 1 | locus YNL224C, strain SQS1, stronger effect = lower value 1 | locus YNL322C, strain KRE1, stronger effect = lower value 1 | locus YOR083W, strain WHI5 (second series), stronger effect = lower value 1.01 | locus YPL055C, strain LGE1, stronger effect = lower value 1.01 | locus YPL241C, strain CIN2, stronger effect = lower value 1.01
